# Experimental data published in PubChem BioAssay (NCATS).
# Results filed as inconclusive are left out. Entries that show only a call come without a potency. Active and inactive are the calls of the source. Calls follow the shape of the dose curve; as a rule, active = well fitted inhibition curve with a large enough effect; inconclusive = small, poorly fitted or top-dose-only effect; inactive = no such curve, though single readings can be large or run the other way. Numbered stars: 1 amine (or outer) side, 2 acyl side, 3 side chain; on linkers, the order of the positions; unused ones are H or OH. Square brackets hold non-standard residues; d marks the D form. Peptide text beside a SMILES is read from it. X10 = O=C(C(CC(O)CO)O[*:1])[*:2]; NMeV = CN[CH](C(=O)O)C(C)C; NMeA = CN[CH](C)C(=O)O; βAla = NCCC(=O)O
# Target: Retinaldehyde dehydrogenase 3 (Homo sapiens) (UniProt P47895)
# Assay: qHTS for Inhibitors of the Aldehyde Dehydrogenase Family (ALDH1A3) Primary screen (AID 2061315)
# Conditions: ALDH inhibition qHTS; series mostly up to 56 µM
SMILES,Potency,"activity change, negative = inhibition"
C/C=C(/C)C(=O)O[C@@H]1C[C@@H](OC(=O)CC(C)C)C2(C)C3C(=O)C=C(C)C2C3C1(C)C (stereo not given in full),inactive,
CC(=O)OCC1OC(OC2COC(OC3COC(OC4C(OC5C(CO)OC(OC6CCC7(C)C(CCC8(C)C7CC=C7C9CC(C)(C)CCC9(C(=O)OC9OC(CO)C(O)C(O)C9OC9OCC(OC%10OCC(O)(CO)C%10O)C(O)C9O)C(O)CC78C)C6(C)C)C(O)C5O)OCC(O)C4O)C(O)C3O)C(O)C2O)C(OC(=O)/C=C/c2ccccc2)C(O)C1OC(C)=O (stereo not given),,-8.22% [at 11.2 µM] (inactive)
C=CC(C)(O)C1CC2C3(C)CCCC(C)(C)C3C(O)C(O)C2(C)O1 (stereo not given),inactive,
CC1=C(C)C(=O)OC(C(C)C2CCC3C4C5OC5C5(O)CC(OC6OC(CO)C(OC7OC(C)C(O)C(O)C7O)C(O)C6O)CC(O)C5(C)C4CCC23C)C1 (stereo not given),inactive,
C=CC(C)(O)CC/C=C(\C)C(=O)O[C@@H]1[C@@H](O)[C@H](OC(C)(C=C)CC/C=C(\C)C(=O)O)O[C@H](CO)[C@H]1OC(=O)/C(C)=C/CCC(C)(O)C=C (stereo not given in full),inactive,
CC1(C=O)CCCC2(C)C1CCC13CC(CO)C(CCC12)C3 (stereo not given),inactive,
Cn1ncnc1[C@@H]1c2n[nH]c(=O)c3cc(F)cc(c23)N[C@H]1c1ccc(F)cc1,inactive,
C/C(=C\CCC(C)C1CC(O)C2(C)C3CCC4C(C)(C)C(OC5OCC(O)C(O)C5O)CCC45CC35CC(O)C12C)C(=O)O (stereo not given),inactive,
C=C1C(OC2OC(CO)C(O)C(O)C2O)CC2C(C)(C)C(O)CCC2(C)C1CC/C(C)=C\COC(=O)CC(=O)O (stereo not given),inactive,
O=S(=O)(c1ccccc1)N(CC(F)(F)F)c1ccc(C(O)(C(F)(F)F)C(F)(F)F)cc1,inactive,
CC(C)=C1C[C@@]2(C)C(=CC1=O)CC[C@@H](OC(=O)/C(C)=C/CO)[C@@H]2C,inactive,
NC(N)=NC(=O)c1cnn(-c2cccc3ncccc23)c1C1CC1,inactive,
Cc1cc2c(cc1N1C(=O)c3cccc4c(CCCO)ccc(c34)C1=O)n(C)c(=O)n2C,inactive,
CN=C(N)NCCCCC/C=C(/C)CC(C)C1OC(=O)C(C)C(O)/C=C/C(C)C(O)CC(O)C(C)C(O)CCC(C)C(O)CC2(O)OC(CC(OC(=O)CC(=O)O)CC(O)CC(O)C(C)C(O)/C(C)=C/CCC1C)CC(O)C2O (stereo not given),inactive,
Cc1ccc([C@@H]2CC=C(C(=O)O)[C@H](c3ccc(C(C)(C)C)cc3)N2S(=O)(=O)c2ccc(C)cc2)cc1,inactive,
COc1c(O)cc2c(c1O)[C@@H]1O[C@H](CO)[C@@H](O)[C@H](O)[C@H]1OC2=O,inactive,
CC(=C/C(=O)O)/C=C/[C@]1(O)[C@@]2(C)CO[C@]1(C)C[C@H](O[C@@H]1O[C@H](CO)[C@@H](O)[C@H](O)[C@H]1O)C2,inactive,
CC(=O)c1cc2c(cc1O)OC(C)(C)C=C2,inactive,
CC1(C)CC[C@]2(C(=O)O)CC[C@]3(C)C(=CCC4[C@@]5(C)CC[C@H](O[C@@H]6O[C@H](CO)[C@@H](O)[C@H](O)[C@H]6O[C@@H]6O[C@H](CO)[C@@H](O)[C@H](O)[C@H]6O)[C@@](C)(CO)C5CC[C@]43C)[C@@H]2C1 (stereo not given in full),inactive,
CC(=O)O[C@H]1CC(C)(C)CC2[C@@]13[C@H](O)C[C@]1(C)[C@@]2(CCC2[C@@]4(C)CC[C@H](O[C@@H]5OC[C@H](O[C@@H]6O[C@H](CO)[C@@H](O)[C@H](O)[C@H]6O[C@@H]6OC[C@@H](O)[C@H](O)[C@H]6O)[C@H](O)[C@H]5O[C@@H]5O[C@H](CO)[C@@H](O)[C@H](O)[C@H]5O)C(C)(C)C4CC[C@]21C)O[C@@H]3O (stereo not given in full),inactive,

SMILES,Potency,"activity change, negative = inhibition"
CC(=O)O[C@@H]1[C@@H](CO)O[C@@](CO)(O[C@H]2O[C@H](COC(=O)/C=C/c3ccccc3)[C@@H](O)[C@H](O)[C@H]2O)[C@H]1O,inactive,
C=C[C@H]1[C@H](O[C@@H]2O[C@H](CO)[C@@H](O)[C@H](O)[C@H]2O)OC=C2C(=O)N3Cc4c([nH]c5ccccc5c4=O)[C@@H]3C[C@H]21,inactive,
CC1=CCC[C@@H]2[C@@](C)(CCc3ccoc3)[C@H](C(=O)O)CC[C@@]12C,inactive,
C=C[C@@](C)(CCC=C(C)C)O[C@@H]1O[C@H](CO[C@@H]2OC[C@H](O)[C@H](O)[C@H]2O)[C@@H](O)[C@H](O)[C@H]1O,inactive,
O=C(/C=C/c1ccc(O)cc1)OC[C@@]1(O)C=C[C@@H]2C(C(=O)O)=CO[C@@H](O[C@@H]3O[C@H](CO)[C@@H](O)[C@H](O)[C@H]3O)[C@@H]21,inactive,
CC1CC(C(O)C(C)(C)O)OC2CC3(C)C4(C)CCC5C(C)(C)C(=O)CCC5(C)C4CCC3(O)C12O (stereo not given),inactive,
CC1=CCC2C(C)(C)CCCC2(C)C1CC12OC1C(O)C(CO)=CC2O (stereo not given),inactive,
COc1cc(O)cc(C)c1C(=O)OC1C(CO)OC(n2ccc(=O)[nH]c2=O)C1OC(C)=O (stereo not given),inactive,
CCOC(=O)C1(CCOc2ccccc2)CCN(Cc2ccc(O)c(Cl)c2)CC1,inactive,
C=CC1(C)CC2CCC3C(C)(C(=O)O)CCCC3(C)C2=CC1=O (stereo not given),inactive,
COc1ccc([C@@]2(O)c3c(ccc(CC=C(C)C)c3O)NC(=O)[C@@H]2OC)cc1,inactive,
CC(=O)O[C@@H]1CC2C(/C=C(\C)C(=O)[C@@]3(O)C[C@@H](C)[C@H](OC(=O)c4ccccc4)C3/C=C/1C)C2(C)C (stereo not given in full),inactive,
CCC(C)C1NC(=O)C2CCCN2C(=O)C(CC(O)CO)OC(=O)CCNC(=O)C(C)N(C)C(=O)C(C(C)C)N(C)C1=O (stereo not given) (cyclo([X10]PI[NMeV][NMeA][βAla]); configuration not given here),inactive,
CCn1nnnc1NCc1ccc(C(C)C)cc1,inactive,
CC1=C2C3OC(=O)C(C)C3(O)CCC2(C)CCC1=O (stereo not given),inactive,
C=C1C2CCC3C(CCC4[C@@]3(C)CCC[C@@]4(C)C(=O)O)(C2)[C@@H]1OC(=O)/C(C)=C\C (stereo not given in full),inactive,
NC(=O)Nc1cc(-c2cccc(F)c2)sc1C(=O)NC1CCCNC1 (stereo not given),inactive,
CC(=O)Nc1ccc(S(=O)(=O)Nc2cc(C)on2)cc1,inactive,
COc1cc(C)c(C(=O)OC2C(C)OC(OC3CCC(C)C4C3C=C(C)C3/C(C)=C\CC/C(C)=C/C5(C)C=C(C(=O)O)C(C)CC56OC(=O)/C(=C(\O)C34C)C6=O)C(O)C2O)c(OC)c1 (stereo not given),inactive,
C/C(=C\CO[C@@H]1O[C@H](CO[C@H]2OC[C@](O)(CO)[C@H]2O)[C@@H](O)[C@H](O)[C@H]1O)C(C)(C)O,inactive,
